Data reported in PubChem BioAssay (Tox21).
A number with no mark means an inactive call. Calls of active or inactive are those of the source. Calls come from the whole dose curve; as a rule, active = well fitted curve in the direction sought with a large enough effect in the repeat runs; inconclusive = weak or mixed curves; inactive = flat fitted curve, though single readings scatter.

Assay: qHTS assay to test for compound auto fluorescence at 535 nm (green) in HEK293 cells (AID 720680)
Conditions: green autofluorescence 485/535 nm; series mostly up to 91.3 µM; fluorescence, % of fluorescein: at the top concentration
Source text: U.S. Tox21 Program National Center for Advancing Translational Sciences [NCATS] NIH Chemical Genomics Center [NCGC] U.S. Environmental Protection Agency [EPA] National Institutes of Environmental Health Sciences [NIEHS] National Toxicology Program [NTP] U.S. Food and Drug Administration [FDA] Tox21 Assay Overview: Compound auto fluorescence often interferes with screening of the compound library against various biological targets and signaling pathways. Some of these compounds may have fluorophoric properties. Such properties may interfere with the assay outputs resulting in false positives and/or negatives. To decrease such complications and ensure the compound activities are relevant in terms of biological response, the Tox21 10K compound library was screened for auto fluorescence. From the fluorophores used as reporter signals in our screening assays, the auto fluorescence equivalencies of compounds against three fluorophores have been evaluated: Triamterene, Fluorescein and Rose Bengal sodium for blue, green and red fluorescence, respectively. The fluorescence intensities were measured using Excitation/Emission wavelengths at 405/460nm, 485/535nm and 540/590nm for blue, green and red labels, respectively. This assay includes the green fluorescence data.
Tox21 Assay Protocol Summary: 2,000 HEK293 cells in 5 uL of culture medium containing 10% dialyzed FBS per well were dispensed into black wall/clear bottom 1536-well plates using a Multidrop Combi Dispenser (Thermo Scientific). The assay plates were incubated for 4-5 hr at 37C to allow cell attachment to the well bottom, followed by the transfer of 23 nL compound or DMSO vehicle by a pintool work station (Kalypsys, San Diego, CA). After the assay plates were incubated overnight at 37C and 5% CO2, fluorescence intensities in the assay plates were measured by an Envision (PerkinElmer, Shelton, CT) plate reader using three labels for measuring blue, green and red fluorescence at […] 460, 535 and 590nm respectively.
% is set by controls: 0 for no effect and ±100 for the full control effect.

Going from `CC(=O)OC[C@H]1O[C@@H](n2ncc(=O)[nH]c2=O)[C@H](OC(C)=O)[C@@H]1OC(C)=O` to `COC(=O)C1=C(C)NC(COC(N)=O)=C(C(=O)OC(C)C)C1c1cccc(Cl)c1Cl` (stereo not given), the “fluorescence, % of fluorescein” value falls from -0.0055% [at 46 µM] to -0.116% [at 46 µM].

First: NC(=O)C(c1ccccc1)(c1ccccc1)[C@@H]1CCN(CCc2ccc3c(c2)CCO3)C1
Second: Cc1cccc(C)c1OCC(=O)N[C@@H](Cc1ccccc1)[C@@H](O)C[C@H](Cc1ccccc1)NC(=O)[C@H](C(C)C)N1CCCNC1=O
The “fluorescence, % of fluorescein” value of the first is higher: 0.0505% [at 46 µM] for the first, -0.136% [at 46 µM] for the second.

Compared with `Cc1cc(N)c2cc(NC(=O)Nc3ccc4nc(C)cc(N)c4c3)ccc2n1`, `O=C(Nc1ccc(S(=O)(=O)N2CCOCC2)cc1)c1cc(Cl)ccc1NS(=O)(=O)c1ccc(Cl)s1` is lower in “fluorescence, % of fluorescein” value: -0.0028% [at 46 µM] for the first, -0.0778% [at 46 µM] for the second.

First: C[C@H]1C[C@H]2[C@@H]3CCC4=CC(=O)C=C[C@]4(C)[C@@]3(Cl)[C@@H](O)C[C@]2(C)[C@@]1(O)C(=O)CO
Second: CCC(=O)O[C@]1(C(=O)CCl)[C@@H](C)C[C@H]2[C@@H]3CCC4=CC(=O)C=C[C@]4(C)[C@@]3(F)[C@@H](O)C[C@@]21C
The “fluorescence, % of fluorescein” value of the first is lower: -0.0466% [at 46 µM] for the first, 0.0008% [at 46 µM] for the second.

First: CNCCCCOc1ccccc1Cc1ccccc1
Second: CC(CSC(=O)c1ccccc1)C(=O)N1C[C@@H](Sc2ccccc2)C[C@H]1C(=O)O (stereo not given in full)
The “fluorescence, % of fluorescein” value of the first is lower: 0.0639% [at 46 µM] for the first, 0.167% [at 46 µM] for the second.

First: OC(CN1CCC(Cc2ccc(F)cc2)CC1)c1ccc(Cl)cc1 (stereo not given)
Second: CC[N+](C)(CC)CCOC(=O)C(O)(c1ccccc1)C1CCCCC1 (stereo not given)
The “fluorescence, % of fluorescein” value of the first is lower: 0.0152% [at 46 µM] for the first, 0.051% [at 46 µM] for the second.

Going from `C#CCN(C)CCCOc1ccc(Cl)cc1Cl` to `Cc1cccc(C)c1NC(=O)CN(CC(=O)O)CC(=O)O`, the “fluorescence, % of fluorescein” value rises from -0.104% [at 46 µM] to -0.0034% [at 46 µM].

First: O=C(NCCO[N+](=O)[O-])c1cccnc1
Second: O=C(CS)Nc1ccccc1
The “fluorescence, % of fluorescein” value of the first is lower: -0.0137% [at 46 µM] for the first, -0.0058% [at 46 µM] for the second.

Compared with `NCC(=O)CCC(=O)O`, `CC1(c2ccccc2)OC(C(=O)O)=CC1=O` (stereo not given) is higher in “fluorescence, % of fluorescein” value: -0.0266% [at 46 µM] for the first, 0.0849% [at 46 µM] for the second.

Compared with `C#C[C@]1(O)CC[C@H]2[C@@H]3CCc4cc(OC5CCCC5)ccc4[C@H]3CC[C@@]21C`, `Cc1ncc(CO)c(C=O)c1O` is lower in “fluorescence, % of fluorescein” value: 0.102% [at 46 µM] for the first, -0.0249% [at 46 µM] for the second.

Compared with `Clc1ccc(Cn2c(CN3CCCC3)nc3ccccc32)cc1`, `CN(C)CCCN1c2ccccc2Sc2ccccc21` is lower in fluorescence, % of fluorescein: 0.026% [at 18.6 µM] for the first, -0.0365% [at 18.6 µM] for the second.

First: Nc1cc(C(=O)O)c(O)c(S(=O)(=O)O)c1
Second: O=C(O)c1nc(Cl)c(Cl)c(Cl)c1Cl
The “fluorescence, % of fluorescein” value of the first is higher: 0.191% for the first, -0.0808% for the second.

Going from `CCOC(=O)C(F)(F)F` to `C=C(C)C(=O)OCCOCC`, the “fluorescence, % of fluorescein” value rises from 0.0232% to 0.0474%.

Going from `O=P(O)(OCc1ccccc1)OCc1ccccc1` to `O=C(OCCCCCCOC(=O)c1ccccc1)c1ccccc1`, the “fluorescence, % of fluorescein” value rises from -0.0719% to 0.115%.

Compared with `COc1ccc(C(=O)Nc2nc3ccccc3c(NCc3ccccc3)c2C#N)cc1`, `Cc1oc(-c2ccccc2)nc1CCOc1cccc2c1ccn2CCC(=O)O` is lower in “fluorescence, % of fluorescein” value: 0.0037% for the first, -0.0448% for the second.

Going from `O=C(O)CC(=O)C(=O)O` to `COCC(C)OC(C)=O` (stereo not given), the “fluorescence, % of fluorescein” value rises from -0.0949% to 0.0538%.

First: NCCCN1CCOCC1
Second: CCO[Si](CCCCl)(OCC)OCC
The “fluorescence, % of fluorescein” value of the first is lower: 0.0124% for the first, 0.0607% for the second.

Compared with `CC1=CC=C(C(C)C)CC1`, `Cc1nn(C)c(Oc2ccccc2)c1/C=N/OCc1ccc(C(=O)OC(C)(C)C)cc1` is lower in “fluorescence, % of fluorescein” value: 0.0197% for the first, -0.0245% for the second.

With `CCCCCCCCCCCC(=O)OC[C@@H](O)[C@H]1OC[C@H](OCCO)[C@H]1OCCO` the “fluorescence, % of fluorescein” value was 0.0543%.

Compared with `Cc1ccccc1S(=O)(=O)O`, `CCCCCCCN` is higher in “fluorescence, % of fluorescein” value: -0.0055% [at 95.7 µM] for the first, -0.0044% [at 95.7 µM] for the second.

In the case of `CC(C)C[C@H]1C(=O)N2CCC[C@H]2[C@]2(O)O[C@](NC(=O)[C@@H]3C=C4c5cccc6[nH]c(Br)c(c56)C[C@H]4N(C)C3)(C(C)C)C(=O)N12`, the outcome is reported as “inactive”.
